Source: paper PMC5540273 (PLoS ONE, 2017)

How the values were obtained:
Conditions in all cases: concentration: 1 μM, replicates: in singlicate; n = 1
MYO3B = system: MYO3B
NDR1 = system: T1, NDR1
T1 construct: gene STK38

NDR2 = system: NDR2
NEK10 = system: NEK10
NEK11 = system: NEK11
NEK1 = system: NEK1
NEK2 = system: NEK2
NEK3 = system: NEK3
NEK4 = system: NEK4
NEK5 = system: NEK5
NEK6 = system: NEK6
NEK7 = system: NEK7
NEK9 = system: NEK9
NIK = system: T2, NIK
T2 construct: gene MAP3K14

NIM1 = system: T3, NIM1
T3 construct: gene MGC42105

NLK = system: NLK
OSR1 = system: T4, OSR1
T4 construct: gene OXSR1

PAK1 = system: PAK1
PAK2 = system: PAK2
PAK3 = system: PAK3
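Note: KINOMEscan kinase panel screen.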

SMILES | %Inh (MYO3B) [%] | %Inh (NDR1) [%] | %Inh (NDR2) [%] | %Inh (NEK10) [%] | %Inh (NEK11) [%] | %Inh (NEK1) [%] | %Inh (NEK2) [%] | %Inh (NEK3) [%] | %Inh (NEK4) [%] | %Inh (NEK5) [%] | %Inh (NEK6) [%] | %Inh (NEK7) [%] | %Inh (NEK9) [%] | %Inh (NIK) [%] | %Inh (NIM1) [%] | %Inh (NLK) [%] | %Inh (OSR1) [%] | %Inh (PAK1) [%] | %Inh (PAK2) [%] | %Inh (PAK3) [%]
CCCCCc1nc2c(N)ncnc2n1CCCCC [SKF-97255] | 10 | 31 | 7 | 16 | 0 | 18 | 0 | 28 | 0 | 0 | 2 | 0 | 0 | 0 | 27 | 0 | 0 | 12 | 67 | 4
CCn1cnc2c(N)ncnc21 [GW345098] | 0 | 15 | 8 | 39 | 0 | 0 | 13 | 3 | 12 | 10 | 29 | 14 | 0 | 6 | 0 | 37 | 0 | 9 | 0 | 58
CC(C)Oc1ccc2c(-c3ccnc(Nc4ccc(N5CCN(C)CC5)cc4)n3)cnn2n1 [GW696155] | 0 | 86 | 52 | 97.6 | 86 | 86 | 93.3 | 98.5 | 10 | 100 | 99.8 | 92.6 | 92.9 | 21 | 75 | 47 | 87 | 83 | 53 | 28
CC(C)(C)n1cnc2c(N)ncnc21 [SKF-97359] | 5 | 0 | 0 | 12 | 14 | 0 | 0 | 42 | 0 | 0 | 0 | 0 | 0 | 33 | 17 | 2 | 0 | 0 | 0 | 0
O=c1cc(N2CCOCC2)nc2n(Cc3cccc(F)c3)ccn12 [GSK2297430] | 0 | 0 | 0 | 24 | 0 | 0 | 0 | 0 | 0 | 0 | 0 | 0 | 7 | 7 | 0 | 0 | 1 | 18 | 9 | 79
